# Laboratory results published in PubChem BioAssay (Tox21).
# Results filed as inconclusive are left out. A call without a number means that no potency is given here. Values without a mark were called inactive. Active and inactive are the calls of the source. Calls follow the shape of the dose curve; as a rule, active = well fitted curve in the direction sought with a large enough effect in the repeat runs; inconclusive = weak or mixed curves; inactive = no such curve, though single readings can be large; an effect the other way counts as inactive or inconclusive.
# Tests used:
# [1] = biological target: Cytochrome P450 2C9 (Homo sapiens) (UniProt P11712); experiment: Cytochrome P450 Family 2 Subfamily C Member 9 (CYP2C9) small molecule antagonists: luciferase reporter qHTS assay (AID 1671198); also: potency is read from the fitted curve at half-maximal effect; as to activity change, negative = inhibition: series mostly up to about 120 µM
# Summary of the method: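 Enzyme-substrate mix preincubated with compound 10 min at room temperature; reaction started with NADPH regeneration solution, 1 h 37C. Luminescent luciferin product read after 20 min detection reagent.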
# [2] = biological target: Cytochrome P450 1A2 (Homo sapiens) (UniProt P05177); experiment: Cytochrome P450 Family 1 Subfamily A Member 2 (CYP1A2) small molecule antagonists: luciferase reporter qHTS assay (AID 1671199); also: potency is read from the fitted curve at half-maximal effect; as to activity change, negative = inhibition: series mostly up to about 120 µM
# Summary of the method: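 Human CYP1A2 activity measured with a P450-Glo proluciferin substrate; compounds in DMSO preincubated 10 min at room temperature with enzyme-substrate mix, then NADPH regeneration system added for 1 h. Luciferin detection reagent, 20 min, luminescence read.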
# [3] = biological target: Voltage-gated inwardly rectifying potassium channel KCNH2 (Homo sapiens) (UniProt Q12809); experiment: Human Ether-a-go-go-Related Gene (hERG) channel small molecule antagonists: fluorescence cell-based qHTS assay (AID 1671200); also: series mostly up to about 77 µM
# Summary of the method: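 Thallium flux as potassium surrogate: FluxOR II dye loaded 1 h at room temperature into hERG-expressing U2OS cells, then stimulus buffer added after 10 min. Kinetic 480 nm excitation/540 nm emission read, 2 min.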
# [4] = biological target: Cytochrome P450 3A4 (Homo sapiens) (UniProt P08684); experiment: Cytochrome P450 Family 3 Subfamily A Member 4 (CYP3A4) small molecule antagonists: luciferase reporter qHTS assay (AID 1671201); also: potency is read from the fitted curve at half-maximal effect; as to activity change, negative = inhibition: series mostly up to about 120 µM
# Summary of the method: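 Recombinant human CYP3A4 converts a proluciferin substrate to luciferin over 1 h at room temperature after NADPH regeneration solution is added (compound preincubated 10 min); detection reagent stops reaction, luminescence read 20 min later as relative units.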
# Also: nearly all actives have a fitted effect of over 50% in size.
# Cytochrome P450 3A4 (Homo sapiens), sequence (P08684 whole entry, looked up): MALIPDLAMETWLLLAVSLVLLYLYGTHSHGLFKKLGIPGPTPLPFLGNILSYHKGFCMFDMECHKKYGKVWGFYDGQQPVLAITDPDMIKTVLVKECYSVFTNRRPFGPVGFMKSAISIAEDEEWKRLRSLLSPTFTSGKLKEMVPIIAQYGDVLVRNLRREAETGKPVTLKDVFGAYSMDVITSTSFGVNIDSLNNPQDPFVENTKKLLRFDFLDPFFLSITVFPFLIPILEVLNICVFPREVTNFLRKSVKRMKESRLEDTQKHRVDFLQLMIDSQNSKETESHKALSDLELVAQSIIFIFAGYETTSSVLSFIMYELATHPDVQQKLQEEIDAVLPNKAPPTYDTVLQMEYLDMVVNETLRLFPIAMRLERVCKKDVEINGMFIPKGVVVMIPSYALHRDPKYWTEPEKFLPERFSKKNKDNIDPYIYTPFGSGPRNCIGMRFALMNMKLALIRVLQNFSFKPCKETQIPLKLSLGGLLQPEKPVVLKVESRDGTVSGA
# Cytochrome P450 2C9 (Homo sapiens), sequence (P11712 whole entry, looked up): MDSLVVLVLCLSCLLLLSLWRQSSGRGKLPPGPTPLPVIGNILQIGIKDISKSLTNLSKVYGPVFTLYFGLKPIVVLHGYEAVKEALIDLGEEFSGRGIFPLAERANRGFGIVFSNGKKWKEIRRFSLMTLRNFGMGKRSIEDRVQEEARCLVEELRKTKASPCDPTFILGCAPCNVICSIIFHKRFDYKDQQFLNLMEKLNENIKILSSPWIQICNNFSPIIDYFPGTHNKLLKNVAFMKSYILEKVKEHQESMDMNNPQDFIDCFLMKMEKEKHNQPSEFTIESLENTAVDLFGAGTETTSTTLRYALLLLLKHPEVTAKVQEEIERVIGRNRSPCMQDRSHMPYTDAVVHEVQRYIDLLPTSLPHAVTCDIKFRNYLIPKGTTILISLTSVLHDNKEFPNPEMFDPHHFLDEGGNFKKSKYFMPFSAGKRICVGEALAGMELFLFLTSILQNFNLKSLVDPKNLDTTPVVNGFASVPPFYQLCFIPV
# Voltage-gated inwardly rectifying potassium channel KCNH2 (Homo sapiens), sequence (Q12809 whole entry, looked up): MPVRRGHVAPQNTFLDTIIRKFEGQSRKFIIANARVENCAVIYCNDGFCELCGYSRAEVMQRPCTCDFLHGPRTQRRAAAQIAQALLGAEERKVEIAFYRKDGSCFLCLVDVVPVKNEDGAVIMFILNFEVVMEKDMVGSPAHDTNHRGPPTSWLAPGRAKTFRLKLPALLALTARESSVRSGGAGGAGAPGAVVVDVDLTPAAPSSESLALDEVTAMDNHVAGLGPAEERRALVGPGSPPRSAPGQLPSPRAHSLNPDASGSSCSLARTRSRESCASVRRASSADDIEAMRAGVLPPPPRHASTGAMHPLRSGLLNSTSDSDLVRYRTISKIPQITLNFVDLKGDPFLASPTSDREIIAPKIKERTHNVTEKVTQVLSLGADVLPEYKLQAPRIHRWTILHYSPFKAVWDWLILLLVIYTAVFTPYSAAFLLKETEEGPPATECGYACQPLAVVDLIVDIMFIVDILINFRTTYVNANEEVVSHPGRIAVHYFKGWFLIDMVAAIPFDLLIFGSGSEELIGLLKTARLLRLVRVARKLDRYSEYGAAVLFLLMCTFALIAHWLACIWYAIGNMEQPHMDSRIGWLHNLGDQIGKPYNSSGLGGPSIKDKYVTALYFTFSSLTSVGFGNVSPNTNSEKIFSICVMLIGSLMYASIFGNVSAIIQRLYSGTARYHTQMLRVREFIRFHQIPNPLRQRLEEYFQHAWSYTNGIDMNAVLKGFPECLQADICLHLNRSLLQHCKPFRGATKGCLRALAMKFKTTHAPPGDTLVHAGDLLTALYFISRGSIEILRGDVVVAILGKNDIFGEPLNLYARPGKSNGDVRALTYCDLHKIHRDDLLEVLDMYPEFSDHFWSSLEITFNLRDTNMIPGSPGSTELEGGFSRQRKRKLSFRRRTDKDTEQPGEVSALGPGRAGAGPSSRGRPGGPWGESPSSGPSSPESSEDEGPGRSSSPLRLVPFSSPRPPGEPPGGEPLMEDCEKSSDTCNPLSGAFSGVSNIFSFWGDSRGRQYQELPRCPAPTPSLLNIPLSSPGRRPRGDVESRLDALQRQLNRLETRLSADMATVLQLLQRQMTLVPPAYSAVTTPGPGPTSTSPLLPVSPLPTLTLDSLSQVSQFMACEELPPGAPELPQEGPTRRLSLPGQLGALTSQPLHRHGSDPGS
# Cytochrome P450 1A2 (Homo sapiens), sequence (P05177 whole entry, looked up): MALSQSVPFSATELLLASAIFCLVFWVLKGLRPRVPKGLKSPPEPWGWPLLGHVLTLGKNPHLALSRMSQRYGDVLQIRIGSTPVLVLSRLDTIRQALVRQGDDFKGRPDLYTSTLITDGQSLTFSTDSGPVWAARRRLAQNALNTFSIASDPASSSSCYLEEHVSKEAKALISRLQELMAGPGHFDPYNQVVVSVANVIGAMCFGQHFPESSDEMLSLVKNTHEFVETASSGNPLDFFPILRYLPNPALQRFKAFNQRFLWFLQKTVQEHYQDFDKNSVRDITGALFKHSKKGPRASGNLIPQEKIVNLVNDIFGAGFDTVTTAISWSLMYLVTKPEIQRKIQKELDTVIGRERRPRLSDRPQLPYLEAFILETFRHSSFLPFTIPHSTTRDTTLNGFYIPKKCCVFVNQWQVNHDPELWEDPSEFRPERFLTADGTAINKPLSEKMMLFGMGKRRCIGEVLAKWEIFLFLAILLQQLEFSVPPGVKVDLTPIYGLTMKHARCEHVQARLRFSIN
structure (smiles),measurement,setting,value
CC(=O)c1cnccn1,Potency,[1],inactive
same,Potency,[2],inactive
same,Potency,[3],inactive
same,Potency,[4],inactive
CC(C)C(=O)OC(=O)C(C)C,Potency,[1],inactive
same,Potency,[2],inactive
same,Potency,[3],inactive
same,Potency,[4],inactive
CN1CC(=O)N/C1=N/C(=O)Nc1cccc(Cl)c1,Potency,[1],inactive
same,Potency,[2],20.4 µM (active)
same,Potency,[3],inactive
same,Potency,[4],inactive
CN(C)[C@@H]1C(=O)C(C(=O)NCN2CCCC2)=C(O)[C@@]2(O)C(=O)C3=C(O)c4c(O)cccc4[C@@](C)(O)C3C[C@@H]12 (stereo partly specified),Potency,[1],inactive
same,Potency,[2],17.4 µM (active)
same,Potency,[3],inactive
same,Potency,[4],inactive
C[C@@H]1CCC[C@H](C)N1,Potency,[1],inactive
same,Potency,[2],inactive
same,Potency,[4],inactive
C=COC(=O)C(C)(CC)CCC(C)C (stereo unspecified),Potency,[2],inactive
same,Potency,[3],inactive
NC(=O)N[C@@H](CCC(=O)O)C(=O)O,Potency,[1],inactive
same,Potency,[2],inactive
same,Potency,[3],inactive
same,Potency,[4],inactive
C[N+](C)(C)CCCCCCCCCC[N+](C)(C)C,Potency,[1],inactive
same,Potency,[3],inactive
same,Potency,[4],inactive
CC(=O)C1CCCCC1=O (stereo unspecified),Potency,[2],inactive
same,Potency,[3],inactive
CCCCCCCCCC[N+](C)(C)[O-],Potency,[1],inactive
same,Potency,[2],inactive
same,Potency,[3],inactive
same,Potency,[4],inactive
CC(=O)N1C[C@H](O)C[C@H]1C(=O)O,Potency,[1],inactive
same,Potency,[2],inactive
same,Potency,[3],inactive
same,Potency,[4],inactive
COc1cc(-c2ccc(=O)[nH]n2)ccc1OC(F)F,Potency,[1],inactive
same,Potency,[3],inactive
Clc1cc(Cl)cc(Cl)c1,Potency,[1],inactive
same,Potency,[2],inactive
same,Potency,[3],inactive
same,Potency,[4],inactive
CC(=O)c1ccccc1[N+](=O)[O-],Potency,[1],inactive
same,Potency,[2],39.2 µM (active)
same,Potency,[3],inactive
same,Potency,[4],inactive
CCCCCC(C)N (stereo unspecified),Potency,[1],inactive
same,Potency,[2],inactive
same,Potency,[3],inactive
same,Potency,[4],inactive
COc1ccnc(CS(=O)c2nc3cc(OC(F)F)ccc3[nH]2)c1OC (stereo unspecified),Potency,[2],35.8 µM (active)
NS(=O)(=O)Cc1noc2ccccc12,Potency,[2],inactive
CCC(C)(CCCC(C)C)OC(C)=O (stereo unspecified),Potency,[1],inactive
same,Potency,[2],inactive
same,Potency,[3],inactive
same,Potency,[4],inactive
CO[C@@]1(NC(=O)CSC[C@@H](N)C(=O)O)C(=O)N2C(C(=O)O)=C(CSc3nnnn3C)CS[C@@H]21,Potency,[1],inactive
same,Potency,[2],inactive
same,Potency,[3],inactive
same,Potency,[4],inactive
C=COCC1CCC(COC=C)CC1 (stereo unspecified),Potency,[1],inactive
same,Potency,[2],inactive
same,Potency,[3],inactive
same,Potency,[4],inactive
CC(=O)Oc1cccc(C)c1,Potency,[1],inactive
same,Potency,[2],inactive
same,Potency,[3],inactive
same,Potency,[4],inactive
CC(CO)(CO)[N+](=O)[O-],Potency,[1],inactive
same,Potency,[2],inactive
same,Potency,[4],inactive
CCN[C@H]1C[C@H](C)S(=O)(=O)c2sc(S(N)(=O)=O)cc21,Potency,[1],inactive
same,Potency,[2],inactive
same,Potency,[3],inactive
same,Potency,[4],inactive
O=S(=O)(O)c1cccc2c(S(=O)(=O)O)cccc12,Potency,[1],70.9 µM (active)
same,Potency,[2],79.5 µM (active)
same,Potency,[3],inactive
same,Potency,[4],inactive
Nc1ccn([C@@H]2O[C@H](CO)[C@@H](O)[C@@H]2O)c(=O)n1,Potency,[2],inactive
same,Potency,[3],inactive
same,Potency,[4],inactive
CC(=O)OCC(=O)[C@@]1(O)[C@H](C)C[C@H]2[C@@H]3CCC4=CC(=O)C=C[C@]4(C)[C@@]3(F)[C@@H](O)C[C@@]21C,Potency,[2],inactive
same,Potency,[3],inactive
CCCC(=O)O[C@]1(C(=O)CC)CC[C@H]2[C@@H]3CCC4=CC(=O)CC[C@]4(C)[C@H]3[C@@H](O)C[C@@]21C,Potency,[2],inactive
Nc1ccn([C@@H]2O[C@H](CO)[C@@H](O)C2O)c(=O)n1 (stereo partly specified),Potency,[1],inactive
same,Potency,[2],inactive
same,Potency,[3],inactive
same,Potency,[4],inactive
C=CN1CCCCCC1=O,Potency,[1],inactive
same,Potency,[3],inactive
same,Potency,[4],inactive
Cc1c(N)c(=O)n(-c2ccccc2)n1C,Potency,[3],inactive
NCCCC(N)(C(=O)O)C(F)F (stereo unspecified),Potency,[3],inactive
CCN1CCOCC1,Potency,[2],39.2 µM (active)
same,Potency,[3],inactive
same,Potency,[4],inactive
C[N+]1(CC2COC(c3ccccc3)(c3ccccc3)O2)CCCCC1 (stereo unspecified),Potency,[2],inactive
same,"activity change, negative = inhibition",[3],-15.6% [at 15.8 µM]
same,"activity change, negative = inhibition",[4],-9.22% [at 23.6 µM]
OCCc1ccccn1,Potency,[2],inactive
same,Potency,[3],inactive
same,Potency,[4],inactive
CCOC(=O)OC(C)OC1=C(C(=O)Nc2ccccn2)N(C)S(=O)(=O)c2ccccc21 (stereo unspecified),Potency,[2],inactive
same,Potency,[4],inactive
CCCCS(=O)(=O)N[C@@H](Cc1ccc(OCCCCC2CCNCC2)cc1)C(=O)O,Potency,[2],inactive
same,Potency,[4],inactive
CCCCCCCC1CCCC1=O (stereo unspecified),Potency,[2],inactive
same,Potency,[3],inactive
same,Potency,[4],inactive
CN(C)CCCCCCN(C)C,Potency,[3],inactive
CC(C)=CCC/C(C)=C/C#N,Potency,[3],inactive
same,Potency,[4],inactive
Nc1ccccn1,Potency,[3],inactive
CC(C)NNC(=O)c1ccncc1,Potency,[2],inactive
same,Potency,[3],inactive
same,Potency,[4],inactive
O=C1NC(=O)C2CC=CCC12 (stereo unspecified),Potency,[3],inactive
CC[N+](C)(CC)CCOC(=O)C1c2ccccc2Oc2ccccc21,Potency,[3],inactive
same,Potency,[4],inactive
CNCC(O)c1ccc(O)c(O)c1 (stereo unspecified),Potency,[3],inactive
O=S(=O)(O)c1cccc2ccccc12,Potency,[3],inactive
same,Potency,[4],inactive
CC(=O)NC(=O)c1ccccc1O,Potency,[3],inactive
same,Potency,[4],inactive
CCCCCCC1CCC(=O)O1 (stereo unspecified),Potency,[3],inactive
same,Potency,[4],inactive
C1CCC2=NCCCN2CC1,Potency,[3],inactive
O=C(O)CC(C(=O)O)S(=O)(=O)O (stereo unspecified),Potency,[2],31.7 µM (active)
same,Potency,[3],inactive
same,Potency,[4],inactive
NO,Potency,[3],inactive
CC(C)C[C@@H](N)C(=O)O,"activity change, negative = inhibition",[3],1.04% [at 15.8 µM]
CC1(C)[C@@H]2CC[C@@]1(C)[C@H](O)C2,Potency,[2],inactive
same,Potency,[4],inactive
COc1cc(C)nc(-n2nc(C)cc2OC)n1,Potency,[3],inactive
C=CCCC(=O)O,Potency,[2],inactive
same,Potency,[3],inactive
same,Potency,[4],inactive
CCOC(=O)C(=O)CCCCCCl,Potency,[4],inactive
CC(C)(C#N)Nc1nc(Cl)nc(NC2CC2)n1,Potency,[2],39.9 µM (active)
same,Potency,[4],20 µM (active)
CCCOC(=O)CC,Potency,[2],35.5 µM (active)
same,Potency,[3],inactive
same,Potency,[4],inactive
Cc1nc2ccc(CN(C)c3ccc(C(=O)N[C@@H](CCC(=O)O)C(=O)O)s3)cc2c(=O)[nH]1,Potency,[3],inactive
same,Potency,[4],inactive
C[N+]1(C)[C@@H]2CC(OC(=O)[C@H](CO)c3ccccc3)C[C@H]1[C@@H]1O[C@@H]12 (stereo partly specified),Potency,[2],inactive
same,Potency,[3],inactive
same,Potency,[4],inactive
CCCCCC(=O)OCCc1ccccc1,Potency,[3],inactive
same,Potency,[4],inactive
COC(=O)C1=C(C)NC(C)=C(C(=O)OC(C)C)C1c1cccc2nonc12 (stereo unspecified),Potency,[3],inactive
OCCCCCO,Potency,[2],inactive
same,Potency,[4],inactive
CC1=C(C/C=C(\C)CCC[C@H](C)CCC[C@H](C)CCCC(C)C)C(=O)c2ccccc2C1=O,Potency,[3],inactive
same,Potency,[4],inactive
CN1CCC(=C2c3ccccc3CCc3cccnc32)CC1,Potency,[3],inactive
CCCCCCCCN1CCCC1=O,Potency,[2],39.9 µM (active)
same,Potency,[4],inactive
CCCCN1C=CN(C)C1,"activity change, negative = inhibition",[3],-0.505% [at 15.8 µM]
c1ccc(Cc2ccccc2)cc1,Potency,[2],35.6 µM (active)
same,Potency,[3],inactive
same,Potency,[4],inactive
